In PubChem BioAssay (Tox21):
Results filed as inconclusive are left out. A number with no mark means an inactive call. Activity calls are given as the source filed them. Calls come from the whole dose curve; as a rule, active = well fitted activation curve with a large enough effect in the signal ratio in the repeat runs (not every such curve was filed as active); inconclusive = weak or mixed curves; inactive = flat fitted curve, though single readings scatter; the % refers to the signal ratio.

Assay: p53 small molecule agonists, cell-based qHTS assay (AID 1963582)
Details: HCT-116 p53RE-bla reporter, beta-lactamase FRET ratio, 16 h; series mostly up to 66 µM; activation: at the top concentration
Source text: National Center for Advancing Translational Sciences [NCATS]
Division of Preclinical Innovation [DPI]
U.S. Environmental Protection Agency [EPA]
National Institutes of Environmental Health Sciences [NIEHS]
National Toxicology Program [NTP]
U.S. Food and Drug Administration [FDA]
p53, a tumor suppressor protein, is activated following cellular insult, including DNA damage and other cellular stresses. The activation of p53 regulates cell fate by inducing DNA repair, cell cycle arrest, apoptosis, or cellular senescence. The activation of p53, therefore, is a good indicator of DNA damage and other cellular stresses. […] The activation of the reporter gene under culture conditions can be detected by fluorescence intensity. This cell line was used to screen the Tox21 10K compound library in a 1536-well plate format and to identify agonists that activate the p53 signaling pathway.
Tox21 Assay Protocol Summary:
The p53RE-bla cells were dispensed at 4,000 cells/5 ul/well in 1536-well black wall/clear bottom plates using a Multidrop dispenser. After the assay plates were incubated at a 37 C/5% CO2 incubator for 5 hours, 23 nL of compounds dissolved in DMSO, positive controls or DMSO only was transferred to the assay plate by a pin tool. The plates were incubated at 37 C for 16 hours. After 1 uL of LiveBLAzerTM B/G FRET substrate was added using a Flying Reagent Dispenser, the plates were incubated at room temperature for 2 hours, and fluorescence intensity was measured by an Envision plate reader.
% is set by controls: 0 for no effect and ±100 for the full control effect; potency is the fitted concentration of half-maximal effect.

First: CC1(C)[C@@H](O)CC[C@]2(C)[C@H]3C(=O)C=C4[C@@H]5C[C@@](C)(C(=O)O)CC[C@]5(C)CC[C@@]4(C)[C@]3(C)CC[C@@H]12
Second: CC(C)c1ccc2c(c1)CC[C@H]1[C@](C)(CN)CCC[C@]21C
The “activation” value of the first is higher: 7.9% for the first, 3.5% for the second.

Compared with O=S(=O)(Oc1ccc(Cl)cc1)c1ccccc1, Brc1ccccc1-c1ccccc1 is higher in “activation” value: -3.82% for the first, 1.49% for the second.

Going from [O-][N+](=Nc1ccccc1)c1ccccc1 to CC(=O)OC(C(=O)c1ccccc1)c1ccccc1 (stereo not given), the “activation” value rises from -0.0679% to 3.05%.

Going from C=Cc1ccncc1 to O=C(O)C(=O)Cc1ccccc1, the “activation” value falls from -1.88% to -2.85%.

First: O=C1c2ccccc2Cc2ccccc21
Second: Oc1ccc2c(c1)-c1ccccc1C2
The “activation” value of the first is lower: -4.69% for the first, 2.79% for the second.

Going from CCCCCCCCCCCCN1CCCC1=O to CCCCCc1ccc(O)cc1, the “activation” value rises from -1.87% to 6.8%.

First: Cc1cc(Cl)c(C)cc1Cl
Second: COC(=O)c1cc(Cl)ccc1[N+](=O)[O-]
The “activation” value of the first is lower: -0.178% for the first, 0.392% for the second.

Going from C1CCC2=NCCCN2CC1 to NC(=O)Cn1c(=O)cc(CCN2CCN(c3nccc4sccc34)CC2)c2ccc(F)cc21, the “activation” value falls from -1.77% to -8.17%.

Going from CC(C)c1cccc(C(C)C)c1NC(=O)NS(=O)(=O)c1cc(C(C)(C)O)co1 to CCC(C)Nc1ccc(NC(C)CC)cc1 (stereo not given), the “activation” value falls from -4.39% to -9.13%.

First: CC(C)c1nnc2ccc(-c3ocnc3-c3cc(F)ccc3F)cn12
Second: O=C1OC(=O)c2cc(-c3ccc4c(c3)C(=O)OC4=O)ccc21
The “activation” value of the first is higher: -2.99% for the first, -3.37% for the second.

First: CC1CC(=O)NN=C1c1ccc(NCC(C)(C)NCC(O)COc2cc(Cl)ccc2C#N)cc1 (stereo not given)
Second: CC(=O)c1ccc2c(c1)N(CCCN(C)C)c1ccccc1S2
The “activation” value of the first is lower: -3.7% [at 30.3 µM] for the first, -0.0411% [at 30.3 µM] for the second.

Going from COc1ccnc2c1CCCCC2S(=O)c1nc2ccccc2[nH]1 (stereo not given) to CC(=O)Oc1ccc(C(=C2CCCCC2)c2ccc(OC(C)=O)cc2)cc1, the “activation” value falls from 0.778% [at 30.3 µM] to -4.34% [at 30.3 µM].

Going from Cc1cccc(C)c1NC(=O)CN1CCN(CCCC(c2ccc(F)cc2)c2ccc(F)cc2)CC1 to Cc1ccccc1N=Nc1ccc(N=Nc2c(O)ccc3ccccc23)c(C)c1, the “activation” value falls from -0.481% [at 30.3 µM] to -1.7% [at 30.3 µM].

Compared with Cc1onc(-c2c(Cl)cccc2Cl)c1C(=O)N[C@@H]1C(=O)N2[C@@H]1SC(C)(C)[C@@H]2C(=O)O, CO/N=C(/C(=O)N[C@@H]1C(=O)N2C(C(=O)OCOC(=O)C(C)(C)C)=C(C)CS[C@H]12)c1csc(N)n1 is higher in “activation” value: -7.14% [at 30.3 µM] for the first, -2.43% [at 30.3 µM] for the second.

Compared with NCCCC(O)(P(=O)(O)O)P(=O)(O)O, CO[C@]1(NC(=O)CSC(F)F)C(=O)N2C(C(=O)O)=C(CSc3nnnn3CCO)CO[C@H]21 is lower in “activation” value: 0.315% [at 30.3 µM] for the first, -2% [at 30.3 µM] for the second.

Compared with COc1cc(C)nc(-n2nc(C)cc2OC)n1, COc1cc2c(cc1OC)-c1cc(=Nc3c(C)cc(C)cc3C)n(C)c(=O)n1CC2 is lower in “activation” value: -0.63% [at 30.3 µM] for the first, -5.2% [at 30.3 µM] for the second.

Going from O=[N+]([O-])c1ccc(O)c2ncccc12 to NC1(c2ccc(-c3nc4ccn5c(=O)[nH]nc5c4cc3-c3ccccc3)cc2)CCC1, the “activation” value rises from 2.41% [at 30.3 µM] to 3.05% [at 30.3 µM].

With CCN(CCCc1ccccc1)CCCc1ccccc1 the “activation” value was -1.34% [at 30.3 µM].

With CC(=O)Oc1ccc(C2(c3ccc(OC(C)=O)cc3)Oc3ccccc3NC2=O)cc1 the Potency was 4460 nM (active).
In the case of C1CN(SSN2CCOCC2)CCO1, the Potency is reported as “inactive”.
For O=[N+]([O-])c1cc(N(CCO)CCO)ccc1NCCO, the Potency was “inactive”.
In the case of CC(C)C[C@H](NC(=O)[C@H](Cc1ccccc1)NC(=O)c1cnccn1)B(O)O, the Potency is reported as 14.1 nM (active).

Work on C=C/C=C/C=C/CCCCC yielded an activation of -3.72% [at 13.5 µM].
